Measurements published in PubChem BioAssay AID504861 (Broad Institute, 2011).
In all, about 1,200 compounds went through this assay and about 290 (24%) were called active. Another 3% or so got no clear call; they are omitted. These entries were drawn from the full list. Results with a measured potency or affinity are listed apart. A number with no mark means an inactive call.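 The calls were made as follows: active = compounds lowering cell viability signal with fitted half-maximal concentration at most ten times their highest tested concentration; inconclusive = flat fit with 30 to 70% signal loss, or poor fit; inactive = the rest.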

assay: HEK293T cell viability reduction, dose response, cytotoxicity control for LMP1 NF-kB inhibitor project, CellTiter-Glo luminescence, cherry-picks (AID 504861); settings: CellTiter-Glo ATP luminescence, 48 h; series mostly up to 26 µM; activity change, negative = cytotoxicity: at the top concentration

| Compound | activity change, negative = cytotoxicity |
| --- | --- |
| COc1cc(/C=N/NC(=O)c2cccc(S(=O)(=O)N3CCOCC3)c2)cc(OC)c1O | -1.07% |
| COc1cc(C(=O)Oc2ccccc2/C=N/NC(=O)c2ccc(C)c(Cl)c2)cc(OC)c1OC | 2.62% |
| CCCCCC(=O)NC(=S)Nc1ccc(Br)cc1C | 5.46% |
| O=C(N/N=C/c1cccc(O)c1)c1ccc2c(c1)OCCO2 | 1.25% |
| Cc1cccc(C)c1NC(=O)CN(C)C(=O)c1ccc(-c2cccc(C(F)(F)F)c2)o1 | -5.78% |
| COCCNC(=O)C(=O)NCC1OCCN1C(=O)c1ccc(Cl)cc1 (stereo unspecified) | 8.08% |
| COC(=O)c1ccc(/C=C(/NC(=O)c2ccccc2)C(=O)N2CCOCC2)cc1 | 1.26% |
| Cc1ccc(N=c2c([N+](=O)[O-])nn(-c3ccc4c(c3)OCCO4)n2O)cc1F | 23.8% |
| COc1ccc(C(=O)NC(=S)NNC(=O)c2ccc3ccccc3n2)cc1 | 1.74% |
| CC(=O)Nc1ccc(OCC(O)CNC(C)C)cc1 (stereo unspecified) | 5.57% |
| COc1ccc(-c2cnc(NCc3cc4c(cc3[N+](=O)[O-])OCO4)n2C)cc1 | 6.75% |
| Cc1ccc(-n2c(C)c([N+](=O)[O-])c3ccc(O)c(CN(C)C)c32)cc1 | -4.92% |
| O=C(Nc1ncccc1O)c1ccc(S(=O)(=O)NCc2ccco2)cc1 | -2.08% |
| O=C(/C=C/Nc1ccc(Br)cc1F)c1ccccc1 | -4.86% |
| CC(=O)c1c(C)[nH]c(C(=O)Nc2ccc(C)cn2)c1C | 5.29% |
| Cc1ccsc1/C=N/NC(=O)c1ccc2c(c1)OCCO2 | -4.75% |
| CN(C)c1cccc(C(=O)N/N=C/c2ccccc2F)c1 | -0.047% |
| COc1ccccc1C=NN=Cc1ccccc1O | 5.09% |
| CCc1nnc(NC(=O)c2ccc(S(=O)(=O)N3CCOCC3)cc2)s1 | 5.76% |
| CCCn1c(C)cc(C(=O)COC(=O)c2ccc[nH]c2=O)c1C | 3.28% |
| CCn1c2ccccc2c2cc(/C=C(/C#N)C(N)=S)ccc21 | -9.81% |
| Oc1c(N=NC(=S)Nc2ccccc2F)c2ccccc2n1Cc1cccc(Cl)c1 | 2.68% |
| COC(=O)C1=C(C)N(c2cc(C)cc(C)c2)/C(=C/c2ccc(O)cc2)C1=O | 0.245% |
| COC(=O)/C=C/C(=O)Nc1cccc(C(F)(F)F)c1 | 9.97% |
| O=C(CN1CCN(S(=O)(=O)c2ccc(F)cc2)CC1)Nc1cccc(C(F)(F)F)c1 | 3.31% |
| CCOc1ccc(C(=O)Nc2nnc(SCC(=O)NCC3CCCO3)s2)cc1 (stereo unspecified) | 10.5% |

| Compound | activity change, negative = cytotoxicity |
| --- | --- |
| CN=C1S/C(=C\c2ccc(O)c(Br)c2)C(=O)N1C | 6.54% |
| CC(=O)O[C@H]1CC[C@@]2(C)C(=CC[C@H]3[C@@H]4CC[C@H](C(C)=O)[C@@]4(C)CC[C@@H]32)C1 | -0.254% |
| NC(=O)C1(Nc2ccc([N+](=O)[O-])cc2)CCCC1 | -8.21% |
| Cc1ccccc1Cn1c(O)c(N=NC(=S)Nc2ccccc2F)c2ccccc21 | 8.25% |
| CCOc1ccc(NC(=O)Cn2cc(C(=O)CC)c3ccccc32)cc1 | 9.94% |
| COc1cccc(C(=O)Nc2nc3ccccc3[nH]2)c1 | -10.2% |
| O=C(O)c1ccc(N/N=C/c2ccc3ncccc3c2)cc1 | 18.4% |
| O=C(CSc1nc2ccccc2c(=O)n1CCCN1CCOCC1)Nc1ccc(Br)cc1 | 5.39% |
| CC(C)(C)c1ccc(C(=O)Nc2nnc(SCC(=O)NCC3CCCO3)s2)cc1 (stereo unspecified) | 6.78% |
| CCC(Oc1ccccc1)C(=O)NC1CCSC1=O (stereo unspecified) | 11.1% |
| O=C(NC1CCCCC1)N1CCN(c2ccc([N+](=O)[O-])cc2)CC1 | -5.64% |
| CCOC(=O)c1sc2nc(C)nc(NCc3ccccc3)c2c1C | -0.055% |
| CCN(CC(=O)Nc1ccc(NC(C)=O)cc1)C(=O)c1cccnc1Sc1ccc(C)c(C)c1 | 3.97% |
| Cc1ccccc1C(=O)NC(=S)Nc1ccc(N2CCN(C(=O)c3ccccc3)CC2)cc1 | -0.757% |
| Cc1ccc(CNC(=O)C(=O)NCC2OCCN2S(=O)(=O)c2ccc(Cl)cc2)cc1 (stereo unspecified) | 12.9% |
| CN1CCN(/N=C/c2ccc(N(c3ccccc3)c3ccccc3)cc2)CC1 | -5.7% |
| COc1cccc(/C=N/Nc2ncnc(N)c2[N+](=O)[O-])c1OC | 4.22% |
| O=[N+]([O-])c1ccc(O)c(/C=N/Nc2ncnc3c2cnn3-c2ccccc2)c1 | 13% |
| Cc1cc(C(=O)COc2cccnc2[N+](=O)[O-])c(C)n1-c1ccccc1F | -9.11% |
| Cc1ccsc1-c1nc(CSCC(=O)N2CCN(c3ccccc3)CC2)c(C)o1 | -11.5% |
| Oc1c(N=NC(=S)Nc2ccccc2F)c2ccccc2n1Cc1ccc(F)cc1 | -7.28% |
| COc1ccc(Cn2c(SCc3cc(C)ccc3C)nc3cc(OC)c(OC)cc3c2=N)cc1 | 3.5% |
| COc1ccc(-c2cn3nc4c(nc3n2)CCCC4)cc1 | 5.52% |
| CCOC(=O)C1=C(C)NC(C)=C(C(=O)OCC)C1C(=O)OCC(=O)N(C)C1CCS(=O)(=O)C1 (stereo unspecified) | 15.2% |
| O=C(CCCN1C(=O)/C(=C/c2ccccc2Cl)SC1=S)NNC(=O)c1ccccc1Cl | 4.78% |
